A549 viability – counter-screen for Nrf2 inhibitors: cytotoxicity in A549 cells; A549 ARE-Fluc cells, CellTiter-Fluor viability, 18-24 h; Potency, µM (titrated, usually from 46 µM), for inactives: at the highest dose activity change, negative = cytotoxicity, most hits filed as inhibitors; 390,000 compounds, 0.16% hits; AID 504648; further: on the % scale 0 is the no-effect control and ±100 the full control effect
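Cytotoxicity counterscreen: CellTiter-Fluor fluorescence was measured in A549 ARE_Fluc cells after 18-24 h of compound exposure in a concentration series. The subsequent BugLite luminescent read reports ARE-luciferase activity.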
Nrf2 inh – blocks Nrf2 signaling. A549 ARE-Fluc reporter, luciferase luminescence, 18-24 h. Potency, µM (series often up to 46 µM), inactives show at the highest dose activity change, negative = inhibition, most hits filed as inhibitors. 360,000 compounds, 2.1% hits. AID 504444; further: on the % scale 0 is the no-effect control and ±100 the full control effect; nearly all actives have a fitted effect of over 60% in size
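Two sequential reads on A549 ARE_Fluc cells exposed to compound for 18-24 h: a CellTiter-Fluor fluorescence read for viability, then a luciferase luminescence read for Nrf2/ARE activity.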
S2 tox – reduces viability in counter-screen for ATXN expression inhibitors. S2 cells (HEK-293 line with an ATXN2-luciferase reporter) viability, CellTiter-Fluor protease fluorescence, 24 h. 400,000 compounds, 0.49% hits. Potency, µM (highest dose often 56.7 µM), actives largely listed as cytotoxic. AID 651635; further: nearly all actives have a fitted effect of over 40% in size
Nrf2 ARE act – activates Nrf2 signaling. AREc32 ARE-luciferase reporter (MCF7-derived line), luminescence, 24 h. Potency, µM (doses to about 46.1 µM), for inactives: at the highest dose activation, usual class: activators. 410,000 compounds, 0.31% hits; further: % of control where 0% means no effect; nearly all actives have a fitted effect of over 65% in size
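Steps: seed AREc32_Fluc cells (1000/well, 5% FBS OPTI-MEM); incubate overnight at 37 deg C; add 23 nL compound; incubate 24 hr; add Steady-Glo; hold 30 min RT; read luminescence.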
ATXN2 expr inh – ATXN2 expression inhibition; HEK-293 ATXN2-luciferase reporter, luminescence, 24 h; Potency, µM (doses to about 57 µM), without a hit: top-dose activity change, negative = inhibition, actives largely listed as inhibitors; 360,000 compounds, 0.72% hits; further: on the % scale 0 is the no-effect control and ±100 the full control effect; nearly all actives have a fitted effect of over 55% in size
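qHTS (up to 57 uM final) was run with 24 h compound exposure of reporter cells at 37 °C. Each well was multiplexed: SteadyGlo luminescence measured ATXN2-luciferase expression after a fluorogenic Gly-Phe-AFC viability readout (25 uM final).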
Active calls of the source: *; i = inactive; ? = inconclusive; nt = not tested or not shown; [ ] = remark or other dose. This is a sample that favours compounds with a hit; in the whole collection about 2.9% have one here. The call rests on the fitted dose curve; in most records, active means well fitted curve in the direction sought with a large enough effect; inconclusive means small, poorly fitted or top-dose-only effect, or another doubt; inactive means no such curve, though single readings can be large; an effect the other way counts as inactive or inconclusive. Potency means the concentration at half of the fitted maximal effect.

SMILES	A549 viability	Nrf2 inh	S2 tox	Nrf2 ARE act	ATXN2 expr inh
CCCc1nn2c(=O)cc(COC(=O)c3ccc(NC(=O)C4CCCCC4)cc3)nc2s1	5.5%	nt	nt	0.4%	nt
CC(C)(C)c1ccccc1NC(=O)NC1CCN(Cc2c(F)cccc2Cl)CC1	-1.2%	-20.2%	i	2.9%	-29.4%
COc1ccc(Nc2nc3ccccc3nc2NS(=O)(=O)c2cccs2)cc1	-19.5%	16.4µM*	i	0.4%	-15.7%
Cc1c(C(C)C)c(=O)n(-c2ccc(S(=O)(=O)NC3CC3)cc2)n1C	1.7%	?	i	0.3%	-25.7%[11.3 µM]
Cc1nc(-c2noc(-c3cccc(Cl)c3)n2)c(C(F)(F)F)o1	1.1%	?	i	10.7%	69.1%
CCN(CC)Cc1c(NC(=O)c2ccccc2)sc(C)c1C	12.0%	20.5%	i	11.2µM*	48.8%
CCCN1C=CC(=C2C(=O)c3ccccc3C2=O)C=C1	-24.6%	3.26µM*	?	-2.8%	?
COc1ccccc1NC(=O)CN1C(=O)C2(SCC(=O)N2c2ccc(C)c(C)c2)c2ccccc21 (stereo unspecified)	?	20.6µM*	?	-0.1%	?
COc1ccc(N2CCN(C(=O)COC(=O)c3cccc(S(=O)(=O)Nc4cccc(C)c4)c3)CC2)cc1	-5.2%	25.9µM*	i	0.2%	?
O=C(Nc1ccc(F)cc1)c1nn(-c2ccccc2)c(=O)cc1Cl	?	18.4µM*	?	-1.8%	?
CCOC(=O)c1cc2c(=Cc3ccc(N(C)C)cc3)c3ccccc3n2[n+]1C	?	8.2µM*	nt	3.6%	?
COc1ccc(Nc2nc3ccccc3nc2NS(=O)(=O)c2ccc(NC(C)=O)cc2)cc1	-6.8%	-17.7%	i	-0.7%	23.9%
CCCOc1ccc2cc(-c3ccccn3)c(=O)oc2c1	8.5%	?	i	-2.2%	3.55µM*
Cc1ccc(-n2c(=O)c3c(cnn3C)n(CC(=O)Nc3cccc(Cl)c3)c2=O)cc1	-7.2%	-0.4%[9.27 µM]	i	0.5%	-13.2%
CCOc1ccc(-c2nc(CSCC(=O)N3CCN(c4ccc(F)cc4)CC3)c(C)o2)cc1	-2.4%	nt	i	0.3%	-1.4%
O=C(NCC1CCN(Cc2cccc(Cl)c2)CC1)Nc1ccc(F)c(Cl)c1	-4.9%	?	22.4µM*	-3.1%	?
Oc1ccc(CN2CCc3ccccc3C2)c2cccnc12	nt	5.8µM*	nt	3.3%	?
CCOC(=O)C1CCN(c2ncnc3c2cnn3-c2ccc(Cl)cc2)CC1	-0.5%	2.91µM*	i	-1.7%	?
CC(C)c1nn(-c2c(Cl)cccc2Cl)c2nc(Cc3ccc(OCCO)cc3)[nH]c(=O)c12	nt	nt	nt	nt	0.0343µM*
O=C(O)c1cccc(NC2=C(Cl)C(=O)c3ccccc3C2=O)c1	?	?	25.1µM*	-2.5%	?
CCC(C(=O)NCCc1ccc(C)cc1)n1nc(C)c2c(C)n(-c3ccccc3)nc2c1=O (stereo unspecified)	-18.5%	16.4µM*	i	-0.6%	-8.9%
Cc1c(N2C(=O)c3ccc4c5c(ccc(c35)C2=O)CC4)c(=O)n(-c2ccccc2)n1C	?	16.7%	?	2.1%	-5.2%
C[n+]1ccccc1/C=C/c1ccc(C#N)cc1	-7.0%	?	i	0.0%	6.2%
CC(C)NC1=C(Cl)C(=O)c2ccccc2C1=O	?	?	?	8.2%	-15.8%
O=c1[nH]c(/C=C/c2ccc(OC(F)F)cc2)nc2c1cnn2-c1ccccc1	-14.8%	16.4µM*	i	0.0%	-25.0%[11.3 µM]
C/C(=N\NC(=O)C1COc2ccccc2O1)c1ccccn1 (stereo unspecified)	?	9.2µM*	?	?	3.55µM*
O=C(NC(=S)NNC(=O)c1cccs1)c1ccc(Br)o1	-18.7%	?	i	-0.2%	-16.0%
COc1ccc(OC)c(CCNC(=O)CCc2nnc3ccc(N4CCCC4)nn23)c1	15.5%	-2.8%	i	-0.3%	5.2%

Source: PubChem
